Bioassay records (PubChem BioAssay)
VP16 counter = Gal4-VP16 reporter inhibition counter-screen; Drosophila S2 Gal4-VP16 UAS-luciferase, luminescence, 20 h; Potency, µM (titrated, usually from 53.6 µM), for inactives: at the highest dose activity, negative = inhibition, most hits filed as inhibitors; 3.5% of 310,000 active;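 note: Gal4-VP16 expression switched on by copper sulfate through the metallothionein promoter; nearly all actives have a fitted effect of over 50% in size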
TDP1 inh = inhibitors of human tyrosyl-DNA phosphodiesterase TDP1 | AID 485290 | 0.28% of 350,000 active | recombinant TDP1, AlphaScreen DNA substrate cleavage | Potency, µM (top dose mostly 130 µM), without a hit: at the top dose activity change, negative = inhibition, most hits filed as inhibitors; note: nearly all actives have a fitted effect of over 40% in size
Target sequence (Q9NUW8 whole entry, looked up): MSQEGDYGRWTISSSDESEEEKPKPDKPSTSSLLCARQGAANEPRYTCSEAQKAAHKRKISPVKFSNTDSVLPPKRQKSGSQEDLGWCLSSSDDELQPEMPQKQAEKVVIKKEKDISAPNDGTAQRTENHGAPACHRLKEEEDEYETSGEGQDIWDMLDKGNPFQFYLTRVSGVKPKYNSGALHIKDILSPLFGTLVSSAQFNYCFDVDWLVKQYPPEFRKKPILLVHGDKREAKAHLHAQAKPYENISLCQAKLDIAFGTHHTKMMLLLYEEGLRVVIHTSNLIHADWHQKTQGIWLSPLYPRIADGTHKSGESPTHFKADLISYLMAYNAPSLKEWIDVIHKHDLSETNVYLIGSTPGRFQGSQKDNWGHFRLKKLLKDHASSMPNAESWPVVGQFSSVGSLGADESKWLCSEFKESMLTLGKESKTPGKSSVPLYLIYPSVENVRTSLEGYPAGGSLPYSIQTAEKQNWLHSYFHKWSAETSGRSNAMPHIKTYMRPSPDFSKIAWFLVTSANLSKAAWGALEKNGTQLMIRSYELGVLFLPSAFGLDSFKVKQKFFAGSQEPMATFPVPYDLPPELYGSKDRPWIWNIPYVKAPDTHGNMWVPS
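E. coli-derived human Tdp1, 1 nM final. Cpd preinc 15 min RT; substrate 15 nM final, 5 min RT; AS bead mix 10 ug/ml final, 10 min RT. Signal loss = tyrosine-FITC cleavage. No-enzyme wells = max signal.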
TDP1 cell CPT = growth inhibition of DT40 Tdp1-/-;hTDP1 cells with camptothecin (screen for TDP1 inhibitors). chicken DT40 Tdp1-/-;hTDP1 cells + 20 nM CPT, ATP luminescence, 48 h. Potency, µM (top dose mostly 46.2 µM), inactives show top-dose activity change, negative = growth inhibition, actives largely listed as inhibitors. 12% of 420,000 active. AID 686979; note: nearly all actives have a fitted effect of over 55% in size
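Cell growth measured by CellTiter-Glo luminescence after a minimum 48 h, 37 C compound exposure with 20 nM CPT in Tdp1-knockout DT40 cells stably expressing hTDP1, seeded 400/well; qHTS titration format.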
RORgamma inh = ROR gamma (mouse) transcription inhibition | Potency, µM (top dose mostly 53.6 µM), without a hit: at the top dose activity change, negative = inhibition, actives largely listed as inhibitors | P51450 | 5.4% of 310,000 active | Drosophila S2 Gal4-RORgamma UAS-luciferase reporter, 20 h; note: nearly all actives have a fitted effect of over 60% in size
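ROR gamma transcriptional activity was tracked as Gal4-UAS luciferase output in stably transfected Drosophila Schneider cells, with compound added 1 hr before 700 uM copper sulfate induction and a 20 hr ambient-temperature incubation.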
TDP1 cell noCPT = qHTS for Inhibitors of human tyrosyl-DNA phosphodiesterase 1 (TDP1): qHTS in cells in absence of CPT | Potency, µM (series often up to 46.2 µM), for the others: top-dose activity change, negative = growth inhibition, usual class: inhibitors | 15% of 420,000 active | DT40 Tdp1-/- hTDP1 cells, no CPT, ATP luminescence, 48 h | AID 686978, 2013; note: nearly all actives have a fitted effect of over 55% in size
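Growth kinetics read by CellTiter-Glo luminescence after ≥48 hr at 37 °C. Cells: DT40 Tdp1-/- stably carrying human TDP1, 400 per well, compound exposure in the absence of CPT (DMSO vehicle).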
* = called active by the depositor. Hits are enriched below; roughly 19% of the tested compounds scored in any of these assays. Calls come from the whole dose curve; as a rule, active = well fitted curve in the direction sought with a large enough effect; inconclusive = small, poorly fitted or top-dose-only effect, or another doubt; inactive = no such curve, though single readings can be large; an effect the other way counts as inactive or inconclusive. % is set by controls: 0 for no effect and ±100 for the full control effect; potency is the fitted concentration of half-maximal effect.

O=C(c1ccc(S(=O)(=O)N2CCCC2)cc1)N1CCN(c2ccccc2)CC1 was read as VP16 counter 16%, TDP1 cell CPT -9%, RORgamma inh 4% and TDP1 cell noCPT -29%.
O=C(CSc1nc2ccccc2nc1N1CCCC1)Nc1ccc(F)cc1 was read as VP16 counter -10%, TDP1 cell CPT inconclusive, RORgamma inh -8% and TDP1 cell noCPT inconclusive.
For Cc1ccc(Cn2c(CCC(=O)O)nc3ncccc3c2=O)cc1 the results were VP16 counter 1%, TDP1 cell CPT 1%, RORgamma inh -3% and TDP1 cell noCPT 2%.
For Cn1c(Cn2c(=O)sc3ccccc32)nnc1SCC(=O)NC1CCCC1 the results were VP16 counter -12%, TDP1 inh 0%, TDP1 cell CPT 16µM*, RORgamma inh 11% and TDP1 cell noCPT -9%.
COc1ccccc1N1C(=NC(=O)CCC2CCCC2)SC2CS(=O)(=O)CC21 (configuration not stated) was read as VP16 counter -6%, TDP1 inh 1%, TDP1 cell CPT 0%, RORgamma inh -1% and TDP1 cell noCPT 22%.
For CCOc1cc(C2NN=C(c3ccc(C)cc3)S2)ccc1O (configuration not stated) the results were VP16 counter 14µM*, TDP1 inh 5%, TDP1 cell CPT 6.5µM*, RORgamma inh 1.1µM* and TDP1 cell noCPT 5.2µM*.
CCN(c1ccccc1)S(=O)(=O)c1ccc(OC)c(NC(=O)CNCCc2ccccc2)c1 was read as VP16 counter -6%, TDP1 inh -8%, TDP1 cell CPT 26µM*, RORgamma inh -32% and TDP1 cell noCPT 21µM*.
O=C(CCN1C(=O)/C(=C\c2cccc(Br)c2)SC1=S)N1CCOCC1 was read as VP16 counter 3%, TDP1 inh 4%, TDP1 cell CPT 6.5µM*, RORgamma inh -41% and TDP1 cell noCPT 6.5µM*.
`CCN1CCN(c2oc(-c3ccc(COc4ccc(OC)cc4)o3)nc2C#N)CC1` gave TDP1 inh 11%, TDP1 cell CPT inconclusive and TDP1 cell noCPT inconclusive.
Cc1ccc2nc(-c3ccccc3)c(Cc3ccccc3C(F)(F)F)n2c1 was read as TDP1 cell CPT 16µM* and TDP1 cell noCPT inconclusive.
COc1ccc2c(c1)CCC1(C)CC(=O)C=C21 (configuration not stated) was read as TDP1 cell CPT 3% and TDP1 cell noCPT -24%.
CCOc1ccccc1-n1cc2c(c1-c1ccc(OC)cc1)c(=O)n(C)c(=O)n2C was read as TDP1 inh 4%, TDP1 cell CPT inconclusive and TDP1 cell noCPT inconclusive.
`COc1ccccc1N1CCN(CC(=O)Nc2ccccc2C(=O)NCCc2ccccc2)CC1` gave TDP1 inh 5%, TDP1 cell CPT 15µM* and TDP1 cell noCPT 16µM*.
O=C(CNC(=O)c1nc[nH]c1C(=O)NCC(=O)OCc1ccccc1)OCc1ccccc1 was read as VP16 counter inconclusive, TDP1 cell CPT -6%, RORgamma inh -39% and TDP1 cell noCPT -26%.
Screening Cc1ccc(-c2cnc(C(O)c3c(C)cccc3C)[nH]2)cc1 (configuration not stated) returned TDP1 cell CPT -25% and TDP1 cell noCPT -26%.
Screening Cc1cccc(NC(=O)c2cnn3ccccc23)c1C returned VP16 counter -14%, TDP1 inh 3%, TDP1 cell CPT 1.6µM*, RORgamma inh 9% and TDP1 cell noCPT 2.1µM*.
For O=C(Oc1ccccc1F)C1CCN(C(=O)c2ccc(F)cc2)CC1 the results were TDP1 inh 5%, TDP1 cell CPT 2% and TDP1 cell noCPT -20%.
For COc1ccc(CNCCCn2cnc(C(=O)Nc3ccc(C)c(C)c3)n2)cc1 the results were TDP1 cell CPT inconclusive and TDP1 cell noCPT 16µM*.
CC1=C(SCc2ccccc2)C(=O)c2ccccc2C1=O was read as TDP1 cell CPT 2.6µM* and TDP1 cell noCPT 3.3µM*.
For O=C(N/N=C\c1ccccc1)c1sccc1-n1cccc1 the results were VP16 counter -9%, TDP1 inh 9%, TDP1 cell CPT 3%, RORgamma inh inconclusive and TDP1 cell noCPT -27%.
For CN1CCN(CCOCCOc2c(Cl)cc(Cl)cc2Cl)CC1 the results were TDP1 cell CPT inconclusive and TDP1 cell noCPT 16µM*.
For O=c1c(C=NCCCO)c(-c2ccccc2)[nH]n1-c1nc2ccccc2s1 the results were VP16 counter 5%, TDP1 inh 4%, TDP1 cell CPT 13µM*, RORgamma inh inconclusive and TDP1 cell noCPT inconclusive.
For O=C(Nc1cnc2ccccn2c1=O)c1ccc(Cl)cc1Cl the results were VP16 counter inconclusive, TDP1 inh -5%, TDP1 cell CPT 21%, RORgamma inh 2.5µM* and TDP1 cell noCPT 4%.
For CCC(Sc1ncnc2sc3c(c12)CCCC3)C(=O)OC(C)C (configuration not stated) the results were TDP1 cell CPT 18µM* and TDP1 cell noCPT inconclusive.
For Cc1nc2ccc(S(=O)(=O)N(C)CC(=O)Nc3cccc(C(F)(F)F)c3)cc2s1 the results were TDP1 inh 3%, TDP1 cell CPT inconclusive and TDP1 cell noCPT inconclusive.
For Cn1c(NCc2ccncc2)nc2cc(-c3ccsc3)sc2c1=O the results were TDP1 cell CPT -5% and TDP1 cell noCPT -4%.
For CCCCOc1ccccc1C(=O)NNC(=S)NC(=O)c1ccccc1[N+](=O)[O-] the results were VP16 counter inconclusive, TDP1 cell CPT 26µM*, RORgamma inh 14µM* and TDP1 cell noCPT 18µM*.
`Cc1cccc(N2C(N)=C(C#N)C(C#N)(C#N)C2c2ccccc2)c1` (configuration not stated) gave VP16 counter -8%, TDP1 inh 11%, TDP1 cell CPT 21µM*, RORgamma inh 2% and TDP1 cell noCPT 10µM*.
